Reference: PubChem BioAssay (NCI)
About 83,000 compounds went through this panel and 20% of them were active in at least one assay; those are over-represented in the sample as a whole.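 Plates (96-well) were seeded with cells, treated with compound at one concentration, and incubated for 48 hours before percent growth was determined.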 Calls of active or inactive are those of the source. Rule for the calls: active = growth percent below 10; inactive = the rest.

Columns and labels:
Test in all cases: NCI-60 one-dose screen, 48 h (100 = growth as untreated, 0 = no growth, -100 = all killed)
Conditions in all cases: 10 µM unless noted
[1] = test system: NCI-H23 lung
[2] = test system: NCI-H226 lung
[3] = test system: NCI-H322M lung
[4] = test system: HOP-62 NSCLC
[5] = test system: NCI-H522 lung
[6] = test system: A549/ATCC NSCLC
[7] = test system: 786-0 renal
[8] = test system: COLO 205 colon
[9] = test system: HOP-92 NSCLC
[10] = test system: NCI-H460 lung

Measured: growth

CN1CCN(c2cc(Nc3cc(C4CC4)[nH]n3)nc(Nc3ccc(CC(=O)NCc4cccc(F)c4)cc3)n2)CC1
active: [2] 3.21% | [4] 8.32% | [8] -54.9%
inactive: [1] 23.2% | [3] 20.5% | [5] 61.2% | [6] 24.3% | [7] 18.3%

O=C(Nc1cccc2ccccc12)NC1CC1
inactive: [1] 105% | [2] 99.9% | [3] 111% | [4] 89.8% | [9] 99% | [5] 136% | [6] 103% | [7] 101%

CCOC(=O)c1c(C(=O)c2cn(C)c3ccc(Br)cc23)c(-c2cn(C)c3ccc(Br)cc23)n(NC(=O)OC(C)(C)C)c1C
active: [9] 4.73% [100 µM]
inactive: [1] 86.5% [100 µM] | [2] 89.7% [100 µM] | [3] 89.5% [100 µM] | [4] 56.1% [100 µM] | [5] 89.6% [100 µM] | [6] 74% [100 µM] | [7] 32% [100 µM] | [8] 98.5% [100 µM]

COC1=CC(c2ccc[nH]2)=N/C1=C\c1[nH]c(C)c(CC(=O)NCc2ccccc2)c1C
active: [9] -7.96% | [7] -42.7% | [8] 1.08%
inactive: [1] 23.9% | [2] 28.8% | [3] 42.7% | [4] 20.6% | [5] 17% | [6] 18.1%

N=C(N)c1ccc(-c2ccc(-c3ccc(Cl)cc3Cl)s2)cc1
active: [10] -66.3% | [5] -28.6% | [6] -30.2% | [7] -18% | [8] -31.6%
inactive: [1] 56.5% | [2] 77.9% | [3] 13.9% | [4] 34.1%

CCCCNCCCCCNc1cc(OC)cc2cccnc12
inactive: [1] 101% | [2] 96.5% | [3] 106% | [4] 88% | [9] 49.2% | [5] 94% | [6] 95.9% | [7] 90.1% | [8] 93.7%

C1CN(SSN2CCOCC2)CCO1
inactive: [2] 26.5% [100 µM] | [3] 59.3% [100 µM] | [4] 91.9% [100 µM] | [6] 35.7% [100 µM]
active: [1] 3.63% [100 µM] | [9] -0.94% [100 µM] | [5] -53.1% [100 µM] | [7] -93% [100 µM] | [8] -70% [100 µM]

Nc1nc(N)c(-c2ccc(Cl)c(Cl)c2)c(CBr)n1
inactive: [1] 78.3% | [2] 93.3% | [3] 78.4% | [4] 102% | [9] 99% | [6] 27% | [7] 52% | [8] 76.6%
active: [5] 9.79%

COc1c(B(O)O)cccc1-c1cc(C)c2c(ccc3[nH]ncc32)n1
inactive: [1] 78.4% | [2] 89.7% | [3] 74.3% | [4] 46.3% | [9] 41.8% | [5] 62.6% | [6] 75.1% | [7] 40.9% | [8] 93.3%

COc1ccc(/C=C(\C#N)n2nnc3cc(F)c(F)cc32)cc1
inactive: [1] 74.7% | [2] 101% | [3] 72.6% | [4] 49.6% | [9] 72.3% | [5] 12.7% | [6] 51.7% | [7] 60.8% | [8] 38.2%

COc1ccc(C(=O)C/C(=C\c2ccc(Cl)cc2)C(=O)NCc2ccccc2)cc1
inactive: [1] 90.6% | [2] 73.4% | [3] 84.5% | [4] 82.6% | [10] 74.4% | [5] 60.7% | [6] 84.7% | [7] 99.2% | [8] 108%

COc1cc2c(cc1OC)C(C)N(S(N)(=O)=O)CC2 (stereo unspecified)
inactive: [1] 87.1% | [2] 78.8% | [3] 105% | [4] 80.2% | [9] 98.6% | [5] 98.4% | [6] 101% | [7] 89.3% | [8] 111%

C=CC(=O)N1CCN(c2cccc(Oc3nccc(Nc4nnc(-c5ccc(Br)cc5)s4)n3)c2)CC1
active: [5] -2.86%
inactive: [1] 79% | [2] 88.8% | [3] 92.3% | [4] 62.2% | [9] 88.3% | [6] 47.3% | [7] 73.5%

COc1cc(-c2nc3sccn3c2-c2ccnc(NCCNS(=O)(=O)c3ccccc3)n2)ccc1F
inactive: [1] 67.6% | [2] 41.2% | [3] 67.7% | [4] 73.2% | [9] 47.8% | [5] 36.2% | [6] 45.5% | [7] 61.4% | [8] 40.4%

COc1cc2c(c(OC)c1OC)CCC(c1cccc(C(=O)Nc3cccc(Cl)c3)c1)O2 (stereo unspecified)
active: [9] 8.45%
inactive: [1] 85.8% | [2] 65.6% | [3] 51.7% | [4] 79.6% | [5] 51.7% | [6] 61.6% | [7] 79.8% | [8] 76.7%

Cc1ccc2c(n1)C(=O)C(Br)=C(CC(C)C)C2=O
inactive: [1] 98.6% | [2] 97.2% | [3] 96.5% | [4] 97.1% | [9] 80.4% | [5] 67.7% | [6] 90.8% | [7] 96.3% | [8] 78.5%

COc1ccc(OC)c(/C=N/Nc2ncnc3c2c(C)nn3C)c1
inactive: [1] 106% | [2] 92.6% | [3] 114% | [4] 92% | [9] 96.2% | [5] 93.8% | [6] 104% | [7] 102% | [8] 102%

NC(=O)c1cccc(-n2ccc3cc(NC(=O)c4ccc(N5CCOCC5)c(C(F)(F)F)c4)ccc32)n1
inactive: [1] 77.5% | [2] 66.3% | [3] 57.1% | [4] 44.5% | [9] 66.8% | [5] 58.9% | [6] 42.7% | [7] 19.1% | [8] 34.4%

CCN(CC)CCn1c2ccc(OC)cc2c2sc3cc(OC)ccc3c(=O)c21
inactive: [1] 23.1% | [2] 71.4% | [3] 29.8% | [4] 38.1% | [9] 41.7% | [5] 48.1% | [6] 19.1% | [7] 11.1% | [8] 18.6%

COC(=O)c1cc(N=C2NC(=O)/C(=C/C=C/c3ccccc3)S2)ccc1O
active: [8] 9.95%
inactive: [1] 37.2% | [2] 37.5% | [3] 47.2% | [4] 44.5% | [9] 34.3% | [5] 19.4% | [6] 30.8% | [7] 20.4%

Cc1ccc(Nc2cc(N)nc(N)n2)cc1Cl
inactive: [1] 87.6% | [2] 93.3% | [3] 99.8% | [4] 87.3% | [9] 83.9% | [5] 87% | [6] 83.1% | [7] 87.9% | [8] 107%

CCN(CC)c1ccc(\C=N/N=C(N)/C(N)=N\N=C/c2ccc(N(CC)CC)cc2)cc1
inactive: [1] 94.9% | [2] 103% | [3] 105% | [4] 93.1% | [9] 116% | [5] 92.2% | [6] 104% | [7] 113% | [8] 106%

N#Cc1nc(-c2ccc(Cl)cc2)oc1S(=O)(=O)N1CCN(c2ccc(F)cc2)CC1
inactive: [1] 88.6% | [2] 94.9% | [3] 94% | [4] 96.4% | [5] 65.9% | [6] 98.6% | [7] 99.5% | [8] 102%

NC(=O)c1ccc(-c2c3ccccc3cc3c2ccc2ccccc23)cc1
active: [5] -20.6%
inactive: [1] 70.7% | [2] 65.6% | [3] 80.1% | [4] 65.7% | [10] 29.9% | [6] 63.1% | [7] 52.4% | [8] 52.5%

COc1ccc(Cc2cnc(NC(=O)c3cc(C)oc3C)s2)cc1
inactive: [1] 59.5% | [2] 70.7% | [3] 51.9% | [4] 53% | [9] 49.9% | [5] 14.4% | [6] 38.1% | [7] 43.4%

Cc1[nH]c(C(=O)Nc2ccc(C(=O)N3CCN(c4cc5c(cc4F)c(=O)c(C(=O)O)cn5C4CC4)CC3)cc2OC(C)C)c(Cl)c1Cl
inactive: [1] 78.4% | [2] 96.5% | [3] 90.3% | [4] 97.8% | [9] 46.5% | [5] 82.1% | [6] 38.4% | [7] 79.8% | [8] 114%

COc1ccc(/C=C(\C#N)n2nnc3ccc(Cl)cc32)cc1
inactive: [1] 71% | [2] 105% | [3] 80.8% | [4] 111% | [9] 74.2% | [5] 17.8% | [6] 58.9% | [7] 39.8% | [8] 83.1%

CCCC/C(CC)=N\NS(=O)(=O)c1ccc([N+](=O)[O-])cc1
inactive: [1] 95.9% | [2] 93.4% | [3] 109% | [4] 96.7% | [9] 91.6% | [5] 90.9% | [6] 89.1% | [7] 103% | [8] 105%

COc1ccc(Nc2nnc(-c3ccc(OC)c(OC)c3)o2)cc1
inactive: [1] 74.1% | [2] 85.3% | [3] 87.4% | [4] 84.9% | [9] 66.4% | [5] 62.8% | [6] 83.9% | [7] 91.9% | [8] 99.5%
